Compound activity deposited in PubChem by National Center for Advancing Translational Sciences (NCATS).
Shown are actives, neighbours in structure and some others; about 7.4% of the full set was active somewhere.
FLuc counter – firefly luciferase modulation, counter-screen for miR-21 project | AID 588342 | purified FLuc, Km substrates, luminescence inhibition | P08659 | Potency, µM (highest dose often 57.5 µM), inactives show at the top dose activity change, negative = inhibition, most hits filed as inhibitors | actives 6.9% (n = 360,000);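 note: plate controls were vehicle for no effect and reference inhibitor for full effect; nearly all actives have a fitted effect of over 55% in size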
Target sequence (P08659 whole entry, looked up): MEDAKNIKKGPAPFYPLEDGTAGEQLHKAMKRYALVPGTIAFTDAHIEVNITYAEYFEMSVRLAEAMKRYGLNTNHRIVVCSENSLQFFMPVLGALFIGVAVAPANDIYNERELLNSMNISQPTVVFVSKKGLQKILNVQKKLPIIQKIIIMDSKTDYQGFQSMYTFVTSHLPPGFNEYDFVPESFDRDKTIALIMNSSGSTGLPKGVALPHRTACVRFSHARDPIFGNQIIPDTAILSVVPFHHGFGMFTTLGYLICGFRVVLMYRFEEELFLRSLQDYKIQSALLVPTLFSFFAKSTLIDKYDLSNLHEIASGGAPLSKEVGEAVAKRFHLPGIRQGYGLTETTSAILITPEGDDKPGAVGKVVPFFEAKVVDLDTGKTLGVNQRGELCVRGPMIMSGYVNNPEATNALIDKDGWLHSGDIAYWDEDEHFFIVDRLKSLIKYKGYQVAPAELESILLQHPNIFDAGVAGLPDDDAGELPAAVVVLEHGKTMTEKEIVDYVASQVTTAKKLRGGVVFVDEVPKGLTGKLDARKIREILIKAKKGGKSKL
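Purified P. pyralis luciferase (10nM final) with 10uM D-luciferin and 10uM ATP (Km levels) in 50mM Tris acetate pH 7.5, 10mM Mg acetate, 0.01% Tween-20, 0.05% BSA; qHTS 6-point titration, ~60 µM downward; luminescence read.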
NPC1 prom act – activators of NPC1 promoter. Huh7 NPC1 promoter luciferase reporter, 24 h. Potency, µM (highest dose often 9.22 µM), inactives show top-dose activation, most hits filed as activators. actives 2.4% (n = 320,000). AID 485313; note: % of control where 0% means no effect; nearly all actives have a fitted effect of over 60% in size
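In 1536-well qHTS, Huh7 cells harboring an NPC1 promoter–luciferase construct received compound for 24 h; activation was quantified by luminescence following luciferase reagent addition.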
SMN2 splice enh – SMN2 splice variant enhancement; HEK293 SMN2-luciferase splicing reporter, luminescence, 30-36 h; Potency, µM (titrated, usually from 46.1 µM), for the others: at the top dose activity change, positive = activation, hits mostly activators; actives 2.8% (n = 210,000); note: % of control where 0% means no effect; nearly all actives have a fitted effect of over 55% in size
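HEK293 cells carry an SMN2 […]–luciferase reporter in which exon 7 inclusion puts luciferase in frame. Cells were plated 10-12 h before compound addition, then incubated 30-36 h at 37C. ONE-Glo luminescence was read; sodium butyrate at 4.5 mM final served as control.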
ELG1 genotox – induces genotoxicity in HEK293T cells with luciferase-tagged ELG1. HEK293T ELG1-luciferase reporter, luminescence, 16 h. Potency, µM (series often up to 46 µM), without a hit: at the highest dose activity change, positive = activation, most hits filed as activators. actives 1.3% (n = 330,000); note: % of control where 0% means no effect; nearly all actives have a fitted effect of over 60% in size
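After overnight (16 hr) compound treatment at 37 °C, ELG1-luciferase HEK293T cells were lysed with ONE-Glo; luminescence quantified 30 min later at room temperature.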
Rab9 prom act – activates the Rab9 promoter. Huh7 Rab9 promoter-luciferase reporter, luminescence, 24 h. Potency, µM (titrated, usually from 9.22 µM), for inactives: at the top dose activation, negative = inhibition, usual class: activators. actives 2.8% (n = 320,000). AID 485297; note: % of control where 0% means no effect; nearly all actives have a fitted effect of over 60% in size
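Cell-based reporter: Huh7 stable for Rab9 promoter-driven luciferase, plated in reduced-serum medium with 10% FBS at 1500 cells/well, compound-treated 24 h at 37 °C, luminescence read after 10 min reagent.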
* = called active by the depositor; ? = inconclusive; · = not tested or not shown; [ ] = another dose, or the depositor's remark. Calls come from the whole dose curve; as a rule, active = well fitted curve in the direction sought with a large enough effect; inconclusive = small, poorly fitted or top-dose-only effect, or another doubt; inactive = no such curve, though single readings can be large; an effect the other way counts as inactive or inconclusive. Potency is the fitted concentration of half-maximal effect.

SMILES	FLuc counter	NPC1 prom act	SMN2 splice enh	ELG1 genotox	Rab9 prom act
CC(=O)c1cnc2cc(-c3ccc(C)cc3)nn2c1C	3.38µM*	?	11.2µM*	7.31µM*	3.55µM*
COc1ccc(C)cc1NC(=O)CSc1nc(=O)n(Cc2cccnc2)c2c1CCC2	-5.7%	·	·	·	·
Cn1c2ccccc2c2cc(/C=N/NC(=O)c3ccc(O)cc3O)ccc21	?	0.0%	·	-2.9%	5.7%
CCc1ccc(C(=O)COC(=O)CNC(=O)CNC(=O)Cc2ccccc2)cc1	?	1.0%	-6.7%	-1.4%	-2.3%
O=C(CCc1ccccc1)Nc1ccc(S(=O)(=O)Nc2nccs2)cc1	-1.2%	1.8%	·	-6.9%	-6.6%
O=C(COc1ccc(F)cc1)Nc1ccc(C(=O)OCc2cc(=O)n3nc(C4CC4)sc3n2)cc1	-2.7%	·	·	·	·
O=C(/C=C/c1ccc(Cl)cc1)Nc1nccs1	1.35µM*	0.631µM*	3.98µM*	?	0.316µM*
CCOC(=O)CNC(=O)c1sc(NC(=O)c2cccc(F)c2)nc1C	21.3µM*	7.6%	18.2%	?	14.4%
CCOC(=O)/C(C#N)=C/c1ccc(OC)c(OC)c1	1.5%[2.3 µM]	-3.6%	·	-1.0%	-0.8%
Cc1[nH]c2ccccc2c1C(=O)C(=O)N(C)C1CCCCC1	-10.3%	-3.1%	·	-0.3%	-9.2%
O=c1c2cc3c(nc2[nH]c(=S)n1-c1ccccc1)CCCC3	-2.4%	5.6%	·	3.6%	5.0%
CC(=O)Nc1ccc(N=Cc2c(O)c3ccccc3oc2=O)cc1	?	-4.1%	·	0.5%	-4.2%
O=C(Nc1ccc(NC(=O)c2cccs2)c(Cl)c1)c1cccs1	16.9µM*	?	·	?	?
CS(=O)(=O)c1ccc2nc(NC(=O)c3cccc(NS(=O)(=O)c4ccc(F)c(F)c4)c3)sc2c1	23.9µM*	12.5%	-0.5%	-2.2%	1.4%
Nc1nc2ccc(C(=O)Nc3ccccc3)cc2s1	19µM*	3.55µM*	·	?	3.16µM*
COc1cccc(NC(=O)CSc2nnc3[nH]c(=O)cc(-c4ccccc4)n23)c1	1.2µM*	·	·	·	·
OCCN(/C=N/c1nc(-c2ccc(Br)cc2)cs1)CCO	19µM*	?	13.6%	20.6µM*	?
COc1ccc([N+](=O)[O-])cc1NS(=O)(=O)c1ccc(Cl)c(C(=O)Nc2sc3c(c2C#N)CCCCC3)c1	-0.5%	-3.9%	1.6%	0.8%	-2.8%
Nc1ccc(N=Nc2ccccc2)c2ccccc12	16.9µM*	?	·	-0.4%	2.3%
COCCC1CCCCN1C(=O)c1ccc2nc(Cc3ccccc3F)oc2c1 (stereo not given)	8.49µM*	1.78µM*	·	10.3µM*	2.82µM*
CCOc1ccc(C2CC(=O)N(Nc3ccc([N+](=O)[O-])cc3[N+](=O)[O-])C2=O)cc1 (stereo not given)	-3.7%	-3.0%	·	-1.1%	-0.7%
CCc1ccc(C(=O)COC(=O)CNC(=O)CNS(=O)(=O)c2ccccc2)cc1	19µM*	1.0%	·	1.0%	3.4%
Cc1ccc(C(=O)c2cc3ccccc3o2)cc1	2.13µM*	2µM*	?	?	2.24µM*
CCC1CCc2sc(C(=O)NCc3ccccn3)cc2C1 (stereo not given)	15.1µM*	?	·	?	27.6%
Cc1c(CCNC(=O)c2c(F)cccc2F)sc2nc(-c3ccc(F)cc3)nn12	-6.7%	·	·	·	·
SMILES	FLuc counter	NPC1 prom act	SMN2 splice enh	ELG1 genotox	Rab9 prom act
CCn1c(=O)c2sccc2n2c(CCC(=O)Nc3ccc(F)cc3)nnc12	-1.7%	·	-5.6%	·	·
COCCN1C(=O)/C(=C/c2ccc(N3CCCC3)cc2C)SC1=S	4.78µM*	-0.3%	·	2.8%	20.0%
CCOC(=O)C1=C(COC(=O)CCCOc2ccccc2)NC(=O)NC1C (stereo not given)	4.2%	-2.8%	·	0.6%	-4.3%
Cc1cccc(N2CCN(C(=O)c3cc4c(=O)n(C)c5ccccc5c4n3C)CC2C)c1 (stereo not given)	-1.8%	-1.3%	-9.5%	-11.9%	-1.7%
CCOc1cccc(NC(=O)C2CC(=O)N(CC)C(=Nc3ccc(F)cc3)S2)c1 (stereo not given)	-1.6%	·	-6.9%	·	·
CC1CCCCN1C(=O)CSc1nnc(-c2ccco2)o1 (stereo not given)	15.1µM*	1.78µM*	·	20.6µM*	2µM*
COc1cccc(-c2nc(CCl)cs2)c1OC	16.9µM*	-0.3%	-10.7%	11.3%	3.5%
CCOc1ccc(N2CC(NC(=O)Cc3ccccc3)CC2=O)cc1 (stereo not given)	-0.4%	·	·	·	·
Cc1[nH]c(C)c2c(=O)n(-c3ccccc3)ncc12	?	17.6%	-0.4%	20.6µM*	?
COc1cccc(NC(=O)CC(=O)c2ccc([N+](=O)[O-])cc2)c1	2.13µM*	?	·	7.7%	2.8%[1.84 µM]
COCCN1C(=S)N[C@@H](c2ccccc2)C(C(=O)OC)=C1C	-2.6%	-0.2%	·	·	-9.9%
Cc1cc(NS(=O)(=O)c2ccc(Nc3nc(-c4ccc(O)cc4)cs3)cc2)no1	23.9µM*	-19.9%	11.9%	0.1%	-8.9%
C/C(=N\NC(=O)CNc1ccc(F)cc1)c1cc2ccccc2o1	?	0.6%	-29.1%	-5.5%	3.4%
CSc1ccccc1OCc1cc(C(=O)N2CCSCC2)no1	?	2.24µM*	·	-4.0%	1.41µM*
COc1cc(/C=C(\C#N)C(=O)NCC2CCCO2)ccc1O (stereo not given)	-3.7%	-2.3%	11.3%	5.3%	-3.0%
COc1c(C)cccc1C(=O)Nc1ccc(OCC(=O)N2CCOCC2)cc1C	13.5µM*	-10.0%	·	16.2%	-20.0%
CC(=O)c1cccc(N=Cc2c(O)c3ccccc3oc2=O)c1	1.69µM*	-5.3%	·	2.0%	-1.1%
CC(C)CC(=O)Nc1ccc(-c2nc3ccccc3c(=O)[nH]2)cc1	2.39µM*	1.12µM*	3.16µM*	6.51µM*	0.891µM*
CCCc1nn2c(=O)cc(COC(=O)c3ccccc3NC(=O)c3ccc(Cl)cc3)nc2s1	-8.2%	·	·	·	·
CN1CCN(c2ccc(NC(=O)c3cc4ccccc4o3)cc2)CC1	6.01µM*	1.58µM*	·	10.3µM*	3.55µM*
O=C(CCc1ccccc1)Nc1ccc(NC(=O)c2ccco2)cc1	-18.0%	16.7%	8.3%	?	17.3%
O=C(c1cc(COc2c(F)cccc2F)on1)N1CCC(c2ccccc2Cl)C1 (stereo not given)	?	6.3%	·	13.2%	13.5%
Cc1ccc(NC(=O)c2ncoc2-c2ccco2)cc1Cl	10.7µM*	·	·	·	·
O=C(OCC(=O)N1CCOCC1)c1ccccc1OCc1ccccc1Cl	·	·	·	1.4%	·
COc1ccc(-n2nc(C(=O)NCCCN3CCOCC3)c3ccccc3c2=O)c(OC)c1	1.8%	-11.9%	·	4.7%	2.6%
COc1ccc(-c2cn[nH]c2N)cc1	-8.4%	2.0%	16.5%	-13.1%	12.7%
CCc1c(C(=O)Nc2cc(C)ccc2OC)[nH]c(C)c1C(C)=O	2.0%	8.8%	-6.0%	?	-0.6%
